# Source: PubChem BioAssay AID1851 (National Center for Advancing Translational Sciences (NCATS), 2009)
# “And” between values parts separate entries of the source, which are not always exact repeats. Equal entries are not always repeated. The campaign covered roughly 16,000 compounds. About 4,000 (25%) were called active. Inconclusive results (about 26%) are left out. Calls follow the shape of the dose curve; as a rule, active = well fitted curve in the direction sought with a large enough effect; inconclusive = small, poorly fitted or top-dose-only effect, or effect the other way; inactive = no such curve, though single readings can be large or run the other way. These entries were drawn from the full list. More than one record can exist for a structure, and the calls need not agree.
# Molecular target: Cytochrome P450 2C9 (Homo sapiens) (UniProt P11712)
# Experiment: Cytochrome panel assay with activity outcomes
# Conditions: recombinant CYP, pro-luciferin dealkylation, luminescence, p450-cyp2c9; series mostly up to 57.1 µM
# % is scaled to controls: 0 for no effect and ±100 for the full control effect.
# Chain of Cytochrome P450 2C9 (Homo sapiens) (P11712 whole entry, looked up): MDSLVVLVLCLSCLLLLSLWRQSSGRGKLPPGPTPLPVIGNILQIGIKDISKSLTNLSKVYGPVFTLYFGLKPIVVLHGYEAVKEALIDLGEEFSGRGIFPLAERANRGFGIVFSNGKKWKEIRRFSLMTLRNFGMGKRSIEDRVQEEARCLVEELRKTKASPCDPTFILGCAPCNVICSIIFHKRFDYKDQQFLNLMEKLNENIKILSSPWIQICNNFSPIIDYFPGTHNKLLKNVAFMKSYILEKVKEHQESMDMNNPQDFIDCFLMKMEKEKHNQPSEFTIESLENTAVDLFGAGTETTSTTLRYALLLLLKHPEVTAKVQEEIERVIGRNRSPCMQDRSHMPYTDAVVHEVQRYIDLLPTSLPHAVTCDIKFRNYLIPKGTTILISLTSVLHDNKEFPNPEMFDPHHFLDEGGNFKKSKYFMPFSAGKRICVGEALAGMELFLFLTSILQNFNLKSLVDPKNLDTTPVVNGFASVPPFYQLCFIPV
SMILES,"activity, negative = inhibition",AC50
CC(C)C[C@H](NP(=O)(O)O[C@@H]1O[C@@H](C)[C@@H](O)[C@@H](O)[C@H]1O)C(=O)N[C@@H](Cc1c[nH]c2ccccc12)C(=O)O,inactive,–
COC(=O)NC/C=C\c1nc(CC/C=C\C(=O)O[C@H]2C[C@H]3CC(=O)O[C@@H](/C=C\CC(C)C)C[C@@H]4CC[C@H](C)[C@H](C[C@@H](OC)C[C@H](C2)O3)O4)co1,-4% [at 11.4 µM] (inactive),–
CC(=O)OCC(=O)[C@@H]1CC[C@H]2[C@H]3CC[C@H]4C[C@@H](O)CC[C@]4(C)[C@@H]3C(=O)C[C@@]12C,inactive,–
S=P(C1CCCCC1)(C1CCCCC1)[C@H](c1cccnc1)N1CCCC1,-6.57% [at 11.4 µM] (inactive),–
COC[C@H]1OC(=O)c2coc3c2[C@@]1(C)C1=C(C3=O)[C@H]2CCC(=O)[C@@]2(C)C[C@H]1OC(C)=O,inactive,–
C[C@@]12CCC(=O)C=C1C=C[C@H]1[C@H]3CC[C@](O)(CCC(=O)O)[C@]3(C)CC[C@@H]12,inactive,–
CC(=O)OCC1=C(C(=O)O)N2C(=O)[C@@H](N)[C@@H]2SC1,inactive,–
Cc1o[nH]c(=O)c1C[C@H](N)C(=O)O,–,inactive and 10 µM (active)
CCCN(CCC)C1Cc2cc(OC)c(OC)cc2C1,inactive,–
CCCCn1c(O)c(C(CC)=Nc2ccc(OC)cc2OC)c(=O)[nH]c1=O,–,14.1 µM (active)
CC(C)CCn1c(N)c(C(=O)NCc2cccs2)c2nc3ccccc3nc21,–,10 µM (active)
C[C@@H]1Cc2cc3c(cc2C(c2ccc(N)cc2)=NN1)OCO3,–,25.1 µM (active)
COc1cc2c(cc1OC)[C@H](C)NCC2,inactive,–
C(#CCN1CCCC1)CN1CCCC1,inactive,–
NCCCC[C@H](N[C@@H](CCc1ccccc1)C(=O)O)C(=O)N1CCC[C@H]1C(=O)O,-10.5% [at 25.6 µM] (inactive),–
O=C(Cn1ncc2ccsc2c1=O)N1CCC2(CC1)OCCO2,inactive,–
CCCN1CCC[C@H](c2cccc(O)c2)C1,inactive,–
Oc1ccc([C@H](O)[C@@H]2CCCCN2)cc1O,-5.3% [at 11.4 µM] (inactive),–
OCc1cnc[nH]1,inactive,–
O=c1[nH]c2ccccc2n1C1CCN(CCCC(c2ccc(F)cc2)c2ccc(F)cc2)CC1,inactive,–
CC(C)Oc1cccnc1N(C)C1CCN(Cc2ccccc2)CC1,inactive,–
CN(C(=O)Cc1ccc(Cl)c(Cl)c1)[C@@H](CN1CCCC1)c1cccc(OCC(=O)O)c1,inactive,–
CCN(CC)C1=NC(=[N+](CC)CC)c2ccccc21,inactive,–
CCCCn1c(O)c(C=NCCN2CCCCC2)c(=O)[nH]c1=O,inactive,–
CC(O)(CS(=O)(=O)c1cccc(C(F)(F)F)c1)C(=O)Nc1ccc(C(F)(F)F)cc1 (stereo not given),–,11.2 µM (active)
CC[C@H]1CN2CC[C@@H]1C[C@H]2[C@@H](O)c1ccnc2ccc(OC)cc12,6.12% [at 25.6 µM] (inactive),–
O=C1N[C@@]2(CN3CCC2CC3)C(=O)N1CN(Cc1ccccc1)c1ccccc1,-7.38% [at 11.4 µM] (inactive),–
C[C@]12CC[C@H](O)C[C@@H]1CC[C@H]1[C@H]2CC[C@]2(C)[C@H](C(=O)CO)CC[C@@H]12,–,25.1 µM (active)

SMILES,"activity, negative = inhibition",AC50
O=c1[nH]cnc2[nH]cc(CN3CCCCC3)c12,-6.24% [at 11.4 µM] (inactive),–
Cc1ccc(N2C(=O)/C(=C/c3ccc(CN(CCC#N)S(C)(=O)=O)o3)C(=O)NC2=S)cc1C,–,12.6 µM (active)
C[C@]12CC[C@H](O)C[C@@H]1CC[C@H]1[C@H]2CC[C@]2(C)C(=O)CC[C@@H]12,inactive,–
O=C(O)c1ccccc1-c1c2cc(Br)c(=O)cc-2oc2[c]([Hg])c(O)c(Br)cc12,–,0.631 µM (active)
COC(=O)Nc1nc2ccc(C(=O)c3cccs3)cc2[nH]1,inactive,–
CN(C)C=C1C(=O)N(C2CCCCC2)C(=O)N(C2CCCCC2)C1=O,–,2.24 µM (active)
CNC[C@H](O)c1ccc(O)cc1,inactive,–
CC(C)(C)c1o[nH]c(=O)c1C[C@H](N)C(=O)O,inactive,–
O=C1CC[C@@]2(O)[C@H]3Cc4ccc(O)c5c4[C@@]2(CCN3CC2CC2)[C@@H]1O5,inactive,–
C[C@]12N[C@@H](Cc3ccccc31)c1ccccc12,inactive,–
COC(=O)[C@@H]1c2cc3c(c(O)c2[C@@H](O)C[C@]1(C)O)C(=O)c1c(O)cc2c(c1C3=O)O[C@H]1O[C@@]2(C)[C@@H](O)[C@H](N(C)C)[C@H]1O,-12.9% [at 11.4 µM] (inactive),–
O[C@H](CN1CC1)[C@@H](O)CN1CC1,4% [at 11.4 µM] (inactive),–
CN1Cc2c(ccc3c2OCO3)[C@@H]2[C@@H](O)Cc3cc4c(cc3[C@@H]21)OCO4,inactive,–
COC1=CC(=O)O[C@@H](/C=C\c2ccccc2)C1,inactive,–
CC1=C2[C@@H]3OC(=O)[C@@H](C)[C@@H]3CC[C@]2(C)C=CC1=O,inactive,–
NS(=O)(=O)c1ccc(-c2ccc([As](=O)(O)O)cc2)cc1,14.8% [at 11.4 µM] (inactive),–
C[C@@]12CC[C@H]3[C@@H](CCC4=CC(=O)CC[C@]43C)[C@H]1CC[C@H]2C(=O)CO,inactive,–
CNC(=O)OCC[N+](C)(C)C,inactive,–
O=C(O)C1=CCCN(CCOC(c2ccc(C(F)(F)F)cc2)c2ccc(C(F)(F)F)cc2)C1,–,2.51 µM (active)
CN1CCN(c2ccc3ccccc3n2)CC1,inactive,–
CC(=O)O[C@H]1C[C@@H](O[C@@H]2[C@H](C)O[C@H](O[C@@H]3[C@H](C)O[C@H](O[C@@H]4CC[C@@]5(C)[C@@H](CC[C@]6(C)[C@]5(C)C[C@H](O)[C@]5(C)[C@@H](C7=CC(=O)OC7)CC[C@@]56O)C4)C[C@@H]3O)C[C@@H]2O)O[C@@H](C)[C@H]1O[C@H]1O[C@@H](CO)[C@@H](O)[C@@H](O)[C@@H]1O,inactive,–
O=P(O)(O)C(Cl)(Cl)P(=O)(O)O,inactive,–
CCCCCC[C@H]1C(=O)O[C@H](C)[C@H](NC(=O)c2cccc(NC=O)c2O)C(=O)O[C@@H](C)[C@H]1OC(=O)CC(C)C,inactive,–
O=C(O)C[O][Sb][O]CC(=O)O,3.17% [at 11.4 µM] (inactive),–
O=C1c2cc([N+](=O)[O-])ccc2-c2ccc3c4ccc5c6c(ccc(c7ccc1c2c73)c64)C(=O)c1cc([N+](=O)[O-])ccc1-5,-26.9% [at 11.4 µM] (inactive),–
CC[C@H](CO)NC(=O)[C@@H]1C=C2c3cccc4c3c(cn4C)C[C@@H]2N(C)C1,inactive,–
CCN1CCN(Cc2cc(OC)c(OC)cc2[N+](=O)[O-])CC1,inactive,–
